{
  "source": "PubChem BioAssay AID602292",
  "about": "(National Center for Advancing Translational Sciences (NCATS), 2012)",
  "note": "Screen size: about 1,300 compounds; about 380 (29%) were called active. Another 37% or so got no clear call; they are omitted. Calls follow the shape of the dose curve; as a rule, active = well fitted inhibition curve with a large enough effect; inconclusive = small, poorly fitted or top-dose-only effect; inactive = flat fitted curve, though single readings scatter. The list shows a part of the results. A call without a number means that no potency is given here. Potency is read from the fitted curve at half-maximal effect.",
  "data": [
    {"target": "Thyrotropin receptor (Homo sapiens) (UniProt P16473)", "sequence (P16473 whole entry, looked up)": "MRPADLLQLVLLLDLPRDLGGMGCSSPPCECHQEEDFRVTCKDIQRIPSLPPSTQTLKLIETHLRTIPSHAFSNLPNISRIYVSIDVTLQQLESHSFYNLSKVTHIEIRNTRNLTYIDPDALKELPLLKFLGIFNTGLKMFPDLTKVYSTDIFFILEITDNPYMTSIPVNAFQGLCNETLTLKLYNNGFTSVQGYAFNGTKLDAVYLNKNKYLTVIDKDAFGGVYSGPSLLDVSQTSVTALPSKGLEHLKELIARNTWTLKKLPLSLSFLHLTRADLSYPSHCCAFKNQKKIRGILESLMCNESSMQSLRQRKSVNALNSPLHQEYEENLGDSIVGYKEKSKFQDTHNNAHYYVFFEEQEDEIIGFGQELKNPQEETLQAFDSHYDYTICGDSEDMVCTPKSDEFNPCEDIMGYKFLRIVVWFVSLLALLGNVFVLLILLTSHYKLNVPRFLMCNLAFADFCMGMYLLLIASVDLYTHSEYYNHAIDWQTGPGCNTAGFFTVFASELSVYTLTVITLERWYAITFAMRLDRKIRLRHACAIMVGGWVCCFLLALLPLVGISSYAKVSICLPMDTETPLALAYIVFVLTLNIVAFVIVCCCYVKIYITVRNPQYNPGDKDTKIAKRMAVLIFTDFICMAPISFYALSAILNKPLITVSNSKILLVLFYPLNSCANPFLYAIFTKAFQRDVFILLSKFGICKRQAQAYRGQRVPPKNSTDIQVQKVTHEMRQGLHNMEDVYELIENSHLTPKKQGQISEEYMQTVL", "test": "qHTS for antagonists of the Thyroid Stimulation Hormone Receptor: Hit Validation in Primary Screen; also: nearly all actives have a fitted effect of over 80% in size", "details": "TSHR-expressing cells, cAMP antagonist mode; series mostly up to 58 µM", "method_in_brief": "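TSHR-expressing cells were pretreated with compound, then stimulated with TSH at EC80 (4nM final) for 2 hours at 37 deg C. Cellular cAMP measured by competitive HTRF (anti-cAMP cryptate, cAMP-d2) after 30 min at room temperature.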", "values": [
      {"compound": "COc1cc2ccccc2cc1C(=O)N1CCCC1", "Potency": "inactive"},
      {"compound": "CCOc1ccccc1NC(=O)CSc1nc2ccccc2c(=O)n1CC1CCCO1", "note": "(stereo not drawn)", "Potency": "inactive"},
      {"compound": "CCOc1ccc(-n2c(SCC(=O)NC(C)CC)nc3n[nH]c(C)c3c2=N)cc1", "note": "(stereo not drawn)", "Potency": "inactive"},
      {"compound": "CC(C)(C)C(=O)NC(=S)NNC(=O)c1ccc(-c2ccccc2)cc1", "Potency": "inactive"},
      {"compound": "O=C(Nc1nnc(C(F)(F)F)s1)c1ccc(Br)s1", "Potency": "10.7 µM (active)"},
      {"compound": "CC(=O)c1ccc(S(=O)(=O)N2CCN(CCOc3ccc(Br)cc3)CC2)cc1", "Potency": "30.1 µM (active)"},
      {"compound": "COc1ccc(NC(=O)c2ccc3ccccc3n2)cc1S(=O)(=O)Nc1ccccc1Cl", "Potency": "inactive"},
      {"compound": "CC(C)Oc1ccc(C(=O)Nc2ccc(Cl)c(S(=O)(=O)Nc3ccc(Cl)cc3)c2)cc1", "Potency": "21.3 µM (active)"},
      {"compound": "S=C(Nc1ccc(Oc2ccccc2)cc1)NC1CCCCCC1", "Potency": "12 µM (active)"},
      {"compound": "O=C1NC(=S)SC1=C1CCCCCC1", "Potency": "30.1 µM (active)"},
      {"compound": "O=C(Nc1nnc(S(=O)(=O)N2CCCC2)s1)c1ccccc1F", "Potency": "inactive"},
      {"compound": "O=C(c1ccco1)N1N=C(C2CCCCC2)CC1(O)C(F)(F)F", "note": "(stereo not drawn)", "Potency": "inactive"},
      {"compound": "Brc1ccc(CNc2ccc3ncccc3c2)cc1", "Potency": "23.9 µM (active)"},
      {"compound": "COc1ccccc1C(=O)NCCC(=O)Nc1ccc(OC(F)(F)F)cc1", "Potency": "inactive"},
      {"compound": "N#C/C(=N/Nc1ccc(OC(F)(F)F)cc1)C(N)=S", "Potency": "6.01 µM (active)"},
      {"compound": "CC1=NN(C(N)=S)C(=O)C1N=Nc1ccc(Cl)cc1Cl", "note": "(stereo not drawn)", "Potency": "30.1 µM (active)"},
      {"compound": "CC(=O)N/N=C\\c1ccccc1OC/C=C/c1ccccc1", "Potency": "inactive"},
      {"compound": "c1ccc(C(c2nnnn2Cc2ccco2)N2CCN(c3nc4ccccc4s3)CC2)cc1", "note": "(stereo not drawn)", "Potency": "inactive"},
      {"compound": "Cc1cccc(CC(=O)NCC(=O)NCc2cc(=O)n(C)c(=O)n2C)c1", "Potency": "inactive"},
      {"compound": "COc1ccc(N2CCN(c3ncnc4sc(C(=O)NCC5CCCO5)c(C)c34)CC2)cc1", "note": "(stereo not drawn)", "Potency": "inactive"},
      {"compound": "CC1(C)CC(=O)c2c(nc3ccccc3c2N)C1", "Potency": "inactive"},
      {"compound": "CCCc1ccc(-c2c(C)sc(NC(=O)c3ccnn3C)c2C#N)cc1", "Potency": "23.9 µM (active)"},
      {"compound": "CCc1ccc(/C=C/C(=O)c2cc(Br)ccc(=O)c2O)cc1", "Potency": "9.53 µM (active)"},
      {"compound": "O=C(/C=C/c1ccc(OCCCF)cc1)Nc1ccnc(-c2ccncc2)n1", "Potency": "inactive"},
      {"compound": "N#Cc1c(F)cccc1N1CCN(Cc2ccc3c(c2)OCO3)CC1", "Potency": "inactive"},
      {"compound": "CC(=O)N1CCc2cc(Br)cc(S(=O)(=O)N3CCC(C(=O)O)CC3)c21", "Potency": "inactive"},
      {"compound": "O=C(Nc1ccc(Br)cc1)c1cccc(S(=O)(=O)Nc2cnc3ccccc3c2)c1", "Potency": "21.3 µM (active)"},
      {"compound": "CC(Sc1nn(-c2ccc(F)cc2)c(=S)s1)C(=O)c1c(N)n(C)c(=O)n(C)c1=O", "note": "(stereo not drawn)", "Potency": "37.9 µM (active)"}
    ]}
  ]
}
